Pf Dd2 growth = qHTS Primary assay for Inhibitors of Plasmodium falciparum Dd2 growth in vitro. hit rate 4.3% among 120,000. AID 1347417, 2020. P. falciparum Dd2 growth, SYBR Green, 72 h. Potency, µM (titrated, usually from 28.9 µM), for the others: at the top dose activity, negative = inhibition, usual class: inhibitors; active means well fitted inhibition curve with a large enough effect;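 further: plate controls were DMSO vehicle for no effect and reference drug for full effect; nearly all actives have a fitted effect of over 65% in size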
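Infected erythrocytes (Dd2, 0.3% parasitemia, 2.5% hematocrit final) are added to compound in RPMI-1640/Albumax II medium, grown 72 h at 37C in low oxygen, then lysed with saponin/Triton-X containing SYBR Green and read by fluorescence.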
* marks the source's active call; other numbers are inactive results; [ ] = remark or other dose. Many of the other results were omitted from the sample, so hits are more common in it than they were. Potency means the concentration at half of the fitted maximal effect.

Results for C=Cc1ccc(CSc2nnc(C)n3c2cc2occc23)cc1 ?
Pf Dd2 growth: -1%

What do the screens show for `C=Cc1ccc(Cn2c(=O)n(CC3CCC(C(=O)NC(C)C)CC3)c(=O)c3sccc32)cc1` (stereo unspecified)?
Pf Dd2 growth: 11µM*

Results for CCCN1C(=O)c2[nH]nc(-c3ccccc3)c2C1c1cccc(O)c1 (stereo unspecified) ?
Pf Dd2 growth: -19%

What do the screens show for `O=C(C1CCCC1)N1CCc2nc(-c3ccccc3)nc(-c3ccc(Cl)cc3)c2C1`?
Pf Dd2 growth: 4µM*

Results for Cc1ccc(Cn2c(=O)n(CC3CCC(C(=O)N4CCOCC4)CC3)c(=O)c3sccc32)cc1 (stereo unspecified) ?
Pf Dd2 growth: -7%

Results for Cc1ccc(C(=O)Nc2cccc(O)c2)cc1S(=O)(=O)N1CCCCCC1 ?
Pf Dd2 growth: -24%

How did COCCN1C(=O)CC[C@]2(C(=O)NCc3ccco3)CCCC[C@@H]12 do in these assays?
Pf Dd2 growth: -23%

What do the screens show for `CC(C)CCNC(=O)CCc1nnc(-c2ccc(OC(C)C)cc2)[nH]c1=O`?
Pf Dd2 growth: -23%

What do the screens show for `CCc1nc2c(c(-c3ccc(OC)cc3)n1)CCN(Cc1ccsc1)CC2`?
Pf Dd2 growth: -27%

Results for O=C(c1ccc(=O)[nH]n1)N1C[C@H]2OC(=O)N(CCCN3CCOCC3)[C@H]2C1 ?
Pf Dd2 growth: -11%

How did Cc1ccc(-c2nnc(Nc3ccc(Br)cc3)c3ccccc23)cc1S(=O)(=O)NCC1CCCO1 (stereo unspecified) do in these assays?
Pf Dd2 growth: 10µM*

Results for Cn1c(=O)c2c(nc(SCC(=O)Nc3ccccc3)n2Cc2ccccc2F)n(C)c1=O ?
Pf Dd2 growth: -2%

How did COCCCN1C(=O)CC[C@H]2CN(C(=O)c3scnc3C)CC[C@H]21 do in these assays?
Pf Dd2 growth: -12%

Results for COc1ccc(C(C)NC(=O)c2cc3c(N4CCSCC4)nc(C)cn3n2)cc1OC (stereo unspecified) ?
Pf Dd2 growth: inactive

What do the screens show for `Cc1ccccc1-c1nc2cnccn2c1NCCC(=O)NC1CCCCC1`?
Pf Dd2 growth: inactive

How did Cc1ccc(NC(=O)Cn2nc3n(c2=O)CCCC3)cc1F do in these assays?
Pf Dd2 growth: inactive

What do the screens show for `Cc1cc(N)n(CC(=O)N2CC[C@@]3(O)CCN(S(C)(=O)=O)C[C@H]3C2)n1`?
Pf Dd2 growth: -6%

Results for CC(=O)N1CCN(C(=O)C[C@@H]2C[C@@H](C(C)C)[C@H](CC#N)C=C2C)CC1 ?
Pf Dd2 growth: -10%[44.1 µM]

How did Oc1ccccc1CN1CCNc2cc(Nc3cccnc3)ncc2C1 do in these assays?
Pf Dd2 growth: 8.9µM*

What do the screens show for `Cc1ccc2c(c1)N1C(=O)OC[C@@H]1CCN(Cc1cccc(Cl)c1)C2`?
Pf Dd2 growth: -8%[44.1 µM]

How did Cc1ccc(C)c(N2CCN(c3nc4ccccc4c(=O)n3-c3ccccc3)CC2)c1 do in these assays?
Pf Dd2 growth: inactive

How did CNc1ccc(-c2nc(-c3ccccn3)no2)cc1[N+](=O)[O-] do in these assays?
Pf Dd2 growth: -25%

Results for Cn1cc(CN2C[C@@H]3C[C@H](C2)c2ccc(NC(=O)c4cccs4)c(=O)n2C3)c2ccccc21 ?
Pf Dd2 growth: 7.9µM*

Results for COC1CCN(S(=O)(=O)N2C[C@H](c3ccc(C)o3)[C@@H](N)C2)CC1 ?
Pf Dd2 growth: 11µM*

How did CCN1c2cc(C(=O)N3CCN(C4CCCCC4)CC3)ccc2C(=O)N2CCCCC21 (stereo unspecified) do in these assays?
Pf Dd2 growth: inactive

What do the screens show for `Cc1nc(N(C)C2CCCCC2)ncc1C(C)NC(=O)C1(CO)CC1` (stereo unspecified)?
Pf Dd2 growth: 6%

Results for COc1ccc(OC2CN(Cc3ccc(F)cc3)C2)cc1 ?
Pf Dd2 growth: 13%[44.1 µM]

How did COc1ccc(Nc2ccc3nnc(-c4ccccn4)n3n2)cc1 do in these assays?
Pf Dd2 growth: inactive

How did CC(C)c1ccc(NC(=O)c2ccc3c(c2)CCN3S(=O)(=O)c2ccccc2)cc1 do in these assays?
Pf Dd2 growth: 8.9µM*

How did O=C(NC1CCN(Cc2ccccc2)CC1)C1CCc2ncc(-c3ccsc3)n2C1 (stereo unspecified) do in these assays?
Pf Dd2 growth: 8.9µM*

Results for Cc1c(F)cccc1NC(=O)N1CCCC1c1nncn1-c1ccccc1 (stereo unspecified) ?
Pf Dd2 growth: 0%

Results for CN1CCC(Cc2ccc(C(=O)NCC3CCCCC3)cc2)CC1 ?
Pf Dd2 growth: -12%

Results for COc1ccccc1OCC(=O)NCC1CCCN(Cc2ccc(C3CCCC3)s2)C1 (stereo unspecified) ?
Pf Dd2 growth: inactive

What do the screens show for `COc1ccc(CCN2C(=O)O[C@@H]3CN(C(=O)NCc4ccccc4)C[C@@H]32)cc1`?
Pf Dd2 growth: -9%

How did COC[C@@H]1CN(C(=O)c2cn3ccccc3n2)C[C@H]1c1ccncc1 do in these assays?
Pf Dd2 growth: -8%

Results for Cc1cccc(O[C@H]2COCCN(c3nc4ccccc4o3)C2)n1 ?
Pf Dd2 growth: -13%[44.1 µM]

How did CCOc1ccccc1NC(=O)Cn1c(=O)n(Cc2ccco2)c(=O)c2cccnc21 do in these assays?
Pf Dd2 growth: 11µM*

What do the screens show for `COc1nccnc1NC1CCN(C(=O)c2c[nH]c3ccccc23)CC1`?
Pf Dd2 growth: inactive[5.79 µM]

How did COc1ccc(C(=O)Nc2ccc3c(c2)CN(Cc2cc(F)cc(F)c2)C(=O)C(C)O3)cc1 (stereo unspecified) do in these assays?
Pf Dd2 growth: -14%

How did CCOc1ccc(NC(=O)c2cc(S(=O)(=O)NC3CCCC3)ccc2F)cc1 do in these assays?
Pf Dd2 growth: -18%

How did COC(=O)c1c(NC(C)=O)c2cc(NC(C)CC(C)(C)O)cnc2n1CCC(C)C (stereo unspecified) do in these assays?
Pf Dd2 growth: -17%

What do the screens show for `Cc1nc2scc(CC(=O)NCc3ccco3)n2c(=O)c1-c1cc(C)n(-c2ccccc2F)n1`?
Pf Dd2 growth: 0%

Results for COc1cc2c(cc1OC)C(CNC(=O)c1ccccc1)N(C(=O)Nc1cccc(F)c1)CC2 (stereo unspecified) ?
Pf Dd2 growth: -11%

What do the screens show for `Cc1cccc(OC[C@H]2C[C@@H](NCc3ccc(C)o3)[C@H](O)[C@@H]2O)n1`?
Pf Dd2 growth: inactive

How did C[S+](=O)([O-])N1CCCC2(C1)C(=NC1CCCC1)NC(=O)N2c1cc(F)cc(F)c1 (stereo unspecified) do in these assays?
Pf Dd2 growth: inactive

Results for Cc1oc2c(c1C(=O)N1CCSCC1)CN(Cc1cccc(F)c1)CC2 ?
Pf Dd2 growth: 11µM*

What do the screens show for `O=C(O)c1ccc(CN2CCC3(CC2)CC(C(=O)O)N(C(=O)C2CC2)C3)cc1` (stereo unspecified)?
Pf Dd2 growth: -7%

How did CN(C)[C@@H]1CN(Cc2cccc(C#N)c2)C[C@H]1CO do in these assays?
Pf Dd2 growth: -22%

How did COc1cccc(NC(=O)Cn2c(=O)n(Cc3ccc(C(=O)NCc4ccc(C)cc4)cc3)c(=O)c3ccccc32)c1 do in these assays?
Pf Dd2 growth: -25%

How did CCC1=NS(=O)(=O)c2cc(NC(=O)C3CC3)ccc2N1CC(C)C do in these assays?
Pf Dd2 growth: 4.5µM*

Results for O=C1NC2(Cc3ccccc31)CN(C(=O)C1CCCC1)C2 ?
Pf Dd2 growth: 3%[44.1 µM]

How did CC(=O)N1CCCn2nc(C)c(-c3ccccc3OCc3ccccc3)c21 do in these assays?
Pf Dd2 growth: inactive

Screens (PubChem)
